Calls of active or inactive are those of the source.

Here are results for 5 molecules from PubChem BioAssay.

In assay [1] the test system is PRMT1 (protein arginine N-methyltransferase 1). The assay can be described thus: small molecules binding arginine methyltransferase PRMT1 – biochemical, small-molecule microarray, 635 nm fluorescence, primary screen (AID 1088).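 Also: binding of Prmt1 protein to compounds spotted on small-molecule microarray slides.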 Particulars: higher = more signal.
Assay [2] is described as follows: growth effects on S. cerevisiae YJM789 – YJM789 clinical isolate, OD600, 24 h, basal, primary screen (AID 1089).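 Also: growth of clinical yeast isolate S. cerevisiae YJM 789 seeded 1000 cells per well; test concentration not given here.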 Particulars: higher = more signal, called active from +8 up or from −8 down.
A short description of assay [3]: S. pombe growth modifiers, basal conditions – strain 972, OD600, 24 h, no modulator, primary screen (AID 1090).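 Also: basal condition with compound alone and no growth modifier present; test concentration not given here.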 The conditions noted are these: S. pombe 972 growth, higher = more signal, called active from +8 up or from −8 down.
Assay [4] can be described thus: budding yeast growth modifiers under rapamycin – strain BY4716, OD600, 96 h, primary screen (AID 1091). Also: test concentration not given here. The conditions noted are these: S. cerevisiae BY4716 + rapamycin, higher = more signal, called active from +8 up or from −8 down.
The target of assay [5] is Torsin-1A-interacting protein 2 (Homo sapiens) (UniProt Q8NFQ8). Description: small molecules binding lysate-expressed LULL1 – cell lysate, human LULL1 lysate, 635/667 nm fluorescence, primary screen (AID 1092).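 Also: probe is lysate of COS7 cells overexpressing human LULL1; score merges per-feature 667 nm fluorescence with signal-to-noise.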 Particulars: small-molecule microarray, hLULL1 lysate binding, 635 nm fluorescence; higher = more signal.
Assay [6] can be described thus: optical density change of DRC41 E. coli – strain DRC41, OD650, 24 h, E. coli filamentation project, primary screen (AID 1093).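 Also: MC1000 strain lacking acrAB efflux and sulA so SOS filamentation is blocked; test concentration not given here.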 The conditions noted are these: E. coli DRC41 growth, higher = more signal, called active from +8 up or from −8 down.
A short description of assay [7]: probe aLefty2 binding to arrayed compounds – biochemical, biotinylated probe, 635/667 nm fluorescence, primary screen (AID 1094).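 Also: score merges spot fluorescence near 667 nm with spot signal-to-noise ratio.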 The conditions noted are these: small-molecule microarray, higher = more signal.
Assay [8] deals with Noggin (protein binding on small-molecule microarray). The assay can be described thus: small molecules binding Noggin protein – biochemical, 635/667 nm fluorescence, primary screen (AID 1095).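 Also: score merges 667 nm feature fluorescence with signal to noise over triplicate slides.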 The conditions noted are these: 635 nm fluorescence, higher = more signal.
Assay [9] deals with Neurogenic locus notch homolog protein 3 (Homo sapiens) (UniProt Q9UM47). The assay can be described thus: small molecules binding NOTCH3 protein – biochemical, 635/667 nm fluorescence, primary screen (AID 1096). The conditions noted are these: small-molecule microarray, 635 nm fluorescence, higher = more signal.
Assay [10] in a line: probe aEGFR binding to arrayed compounds – biochemical, biotinylated probe, 635/667 nm fluorescence, primary screen (AID 1097).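 Also: probe is a biotinylated anti-EGFR antibody binding compounds printed on slides; score combines fluorescence near 667 nm and signal to noise of each spot.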 The conditions noted are these: small-molecule microarray, higher = more signal.
Assay [11] concerns Plasmodium falciparum Sir2 (PF13_0152, Sir2A). The assay can be described thus: Plasmodium falciparum Sir2A binding compounds – biochemical, small-molecule microarray, 635 nm fluorescence, primary screen (AID 1098).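 Also: score merges spot fluorescence intensity with its signal-to-noise ratio.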 Particulars: fluorescence 635 nm, higher = more signal.
Assay [12] in a line: probe aDKK1 binding to arrayed compounds – biochemical, biotinylated probe, 635/667 nm fluorescence, primary screen (AID 1099).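 Also: score merges 667nm spot fluorescence with signal to noise across triplicate slides; reference of the scale not given here.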 The conditions noted are these: small-molecule microarray, higher = more signal.
A short description of assay [13]: probe aCHRDL2 binding to arrayed compounds – biochemical, biotinylated probe, 635/667 nm fluorescence, primary screen (AID 1100). Particulars: small-molecule microarray, higher = more signal.
A short description of assay [14]: change in splice reporter luminescence, either direction, cell-based, HEK293, spliceosome inhibition project, primary screen (AID 1101).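 Also: HEK293 cells carrying a splicing-competent luciferase reporter gene; test concentration not given here.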 The conditions noted are these: HEK293 splicing luciferase reporter, 24 h, higher = more signal, called active from +8 up or from −8 down. Background: Reporter assays use an easily measured gene product as a stand-in for the process of interest.

The target of assay [15] is Fibroblast growth factor 10 (Homo sapiens) (UniProt O15520). Description: compounds binding fibroblast growth factor 10 – biochemical, small-molecule microarray, 635 nm fluorescence, primary screen (AID 1102). Particulars: FGF10 binding, fluorescence 635 nm, higher = more signal.
Assay [16] deals with glycogen synthase kinase-3 (GSK3A per assay name; protocol says GSK3B). The assay can be described thus: compounds binding glycogen synthase kinase-3 – biochemical, small-molecule microarray, 635 nm fluorescence, GSK3A, primary screen (AID 1103). Also: the record names both GSK3A and GSK3B. The conditions noted are these: fluorescence 635 nm, higher = more signal.
Assay [17] addresses Epidermal growth factor receptor (Homo sapiens) (UniProt P00533). The assay can be described thus: compounds binding epidermal growth factor receptor – biochemical, small-molecule microarray, 635 nm fluorescence, primary screen (AID 1104).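 Also: score merges 667 nm emission intensity with spot signal to noise over triplicate slides.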 The conditions noted are these: EGFR binding, higher = more signal.
Assay [18] addresses Follistatin-related protein 3 (Homo sapiens) (UniProt O95633). The assay can be described thus: compounds binding follistatin-related protein 3 – biochemical, small-molecule microarray, 635 nm fluorescence, primary screen (AID 1105).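 Also: score merges emission near 667 nm and signal to noise per printed spot across three slides.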 Particulars: FSTL3 binding, higher = more signal.
Assay [19] addresses Dickkopf-related protein 1 (Homo sapiens) (UniProt O94907). Description: small molecules binding DKK1 protein – biochemical, small-molecule microarray, 635 nm fluorescence scan, primary screen (AID 1106).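 Also: score merges emission near 667 nm with signal to noise over three replicate slides.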 Particulars: higher = more signal.
In assay [20] the test system is Inhibin beta A chain (activin A). The assay can be described thus: small molecules binding activin A – biochemical, small-molecule microarray, 635 nm fluorescence scan, primary screen (AID 1107).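 Also: mouse activin A protein probed at 4.33 µg/mL on printed slides; score merges bound-protein fluorescence near 667 nm with spot signal-to-noise.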 The conditions noted are these: INHBA, higher = more signal.

Torsin-1A-interacting protein 2 (Homo sapiens), sequence (Q8NFQ8 whole entry, looked up): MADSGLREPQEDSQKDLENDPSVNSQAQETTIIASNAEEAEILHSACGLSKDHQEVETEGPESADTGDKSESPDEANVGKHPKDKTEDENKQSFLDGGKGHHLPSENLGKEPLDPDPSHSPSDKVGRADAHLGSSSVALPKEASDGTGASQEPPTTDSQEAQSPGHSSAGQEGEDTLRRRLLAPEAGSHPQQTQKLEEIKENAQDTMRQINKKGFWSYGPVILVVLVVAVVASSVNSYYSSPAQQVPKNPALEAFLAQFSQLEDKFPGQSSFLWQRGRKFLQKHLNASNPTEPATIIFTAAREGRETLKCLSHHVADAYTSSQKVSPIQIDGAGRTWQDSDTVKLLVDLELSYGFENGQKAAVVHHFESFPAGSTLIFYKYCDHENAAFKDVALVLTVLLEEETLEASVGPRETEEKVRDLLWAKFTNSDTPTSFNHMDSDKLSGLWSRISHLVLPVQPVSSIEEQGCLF
Fibroblast growth factor 10 (Homo sapiens), sequence (O15520 whole entry, looked up): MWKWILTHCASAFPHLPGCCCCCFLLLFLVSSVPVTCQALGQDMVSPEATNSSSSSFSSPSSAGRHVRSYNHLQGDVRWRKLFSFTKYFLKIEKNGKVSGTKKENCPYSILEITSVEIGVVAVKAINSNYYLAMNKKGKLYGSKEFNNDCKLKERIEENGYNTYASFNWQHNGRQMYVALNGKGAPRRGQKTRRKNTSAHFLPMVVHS
Neurogenic locus notch homolog protein 3 (Homo sapiens), sequence (Q9UM47 whole entry, looked up): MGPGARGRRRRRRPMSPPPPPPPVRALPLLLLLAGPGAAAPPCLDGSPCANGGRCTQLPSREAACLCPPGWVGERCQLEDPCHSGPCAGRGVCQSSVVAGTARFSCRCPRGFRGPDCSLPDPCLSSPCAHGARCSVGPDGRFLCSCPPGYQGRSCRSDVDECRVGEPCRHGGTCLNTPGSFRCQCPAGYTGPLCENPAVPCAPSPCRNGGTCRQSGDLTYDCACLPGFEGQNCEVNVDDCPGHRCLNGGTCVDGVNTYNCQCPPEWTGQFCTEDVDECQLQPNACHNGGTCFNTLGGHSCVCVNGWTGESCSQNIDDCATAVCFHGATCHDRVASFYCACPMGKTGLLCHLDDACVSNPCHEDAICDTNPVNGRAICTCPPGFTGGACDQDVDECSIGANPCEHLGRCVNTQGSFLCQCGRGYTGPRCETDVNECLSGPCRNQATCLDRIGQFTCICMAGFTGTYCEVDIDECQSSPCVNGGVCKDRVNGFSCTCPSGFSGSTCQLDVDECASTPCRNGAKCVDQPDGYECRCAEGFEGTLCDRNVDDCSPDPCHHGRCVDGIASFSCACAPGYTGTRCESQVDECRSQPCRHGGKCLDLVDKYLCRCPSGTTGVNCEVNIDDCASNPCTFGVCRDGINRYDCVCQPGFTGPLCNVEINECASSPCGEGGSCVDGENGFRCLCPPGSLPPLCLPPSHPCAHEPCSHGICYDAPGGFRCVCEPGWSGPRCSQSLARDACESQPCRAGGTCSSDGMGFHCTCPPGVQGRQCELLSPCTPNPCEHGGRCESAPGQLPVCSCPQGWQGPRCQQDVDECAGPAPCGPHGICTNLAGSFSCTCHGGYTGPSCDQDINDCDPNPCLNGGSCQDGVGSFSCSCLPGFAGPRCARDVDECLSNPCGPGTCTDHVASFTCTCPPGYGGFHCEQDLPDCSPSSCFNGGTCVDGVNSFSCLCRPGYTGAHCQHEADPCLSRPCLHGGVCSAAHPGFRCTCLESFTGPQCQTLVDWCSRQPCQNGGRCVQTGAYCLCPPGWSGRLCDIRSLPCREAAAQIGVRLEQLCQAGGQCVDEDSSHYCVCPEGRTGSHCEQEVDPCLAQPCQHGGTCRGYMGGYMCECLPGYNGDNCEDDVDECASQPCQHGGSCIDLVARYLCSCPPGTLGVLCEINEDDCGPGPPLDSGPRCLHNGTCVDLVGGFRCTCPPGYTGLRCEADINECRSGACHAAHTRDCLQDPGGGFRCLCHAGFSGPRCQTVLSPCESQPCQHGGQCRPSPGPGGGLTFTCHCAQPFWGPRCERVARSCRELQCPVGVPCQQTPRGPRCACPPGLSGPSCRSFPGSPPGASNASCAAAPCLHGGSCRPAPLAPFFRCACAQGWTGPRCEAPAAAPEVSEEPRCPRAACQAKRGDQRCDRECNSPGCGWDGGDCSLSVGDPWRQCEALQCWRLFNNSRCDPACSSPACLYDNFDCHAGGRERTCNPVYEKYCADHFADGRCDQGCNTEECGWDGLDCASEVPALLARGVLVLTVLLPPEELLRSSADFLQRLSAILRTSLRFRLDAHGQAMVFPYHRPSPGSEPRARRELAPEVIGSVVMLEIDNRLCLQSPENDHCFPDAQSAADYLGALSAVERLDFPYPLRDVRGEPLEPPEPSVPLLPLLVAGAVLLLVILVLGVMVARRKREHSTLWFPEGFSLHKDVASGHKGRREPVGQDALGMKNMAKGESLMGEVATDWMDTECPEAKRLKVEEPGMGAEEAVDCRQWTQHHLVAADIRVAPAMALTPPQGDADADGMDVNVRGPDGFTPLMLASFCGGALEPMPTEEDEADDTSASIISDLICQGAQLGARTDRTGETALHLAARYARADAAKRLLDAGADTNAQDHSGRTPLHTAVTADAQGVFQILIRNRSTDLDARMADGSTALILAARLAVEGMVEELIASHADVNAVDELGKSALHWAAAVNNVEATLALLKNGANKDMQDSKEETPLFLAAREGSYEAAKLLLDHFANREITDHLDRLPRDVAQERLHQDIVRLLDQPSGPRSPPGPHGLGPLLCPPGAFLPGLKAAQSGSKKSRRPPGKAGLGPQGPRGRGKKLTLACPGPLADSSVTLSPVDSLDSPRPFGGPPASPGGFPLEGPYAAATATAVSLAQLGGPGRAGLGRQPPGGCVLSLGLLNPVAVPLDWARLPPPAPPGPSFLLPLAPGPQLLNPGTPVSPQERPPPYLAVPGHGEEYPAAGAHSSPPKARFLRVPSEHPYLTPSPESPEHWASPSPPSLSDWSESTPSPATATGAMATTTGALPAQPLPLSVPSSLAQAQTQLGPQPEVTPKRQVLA
Epidermal growth factor receptor (Homo sapiens), sequence (P00533 whole entry, looked up): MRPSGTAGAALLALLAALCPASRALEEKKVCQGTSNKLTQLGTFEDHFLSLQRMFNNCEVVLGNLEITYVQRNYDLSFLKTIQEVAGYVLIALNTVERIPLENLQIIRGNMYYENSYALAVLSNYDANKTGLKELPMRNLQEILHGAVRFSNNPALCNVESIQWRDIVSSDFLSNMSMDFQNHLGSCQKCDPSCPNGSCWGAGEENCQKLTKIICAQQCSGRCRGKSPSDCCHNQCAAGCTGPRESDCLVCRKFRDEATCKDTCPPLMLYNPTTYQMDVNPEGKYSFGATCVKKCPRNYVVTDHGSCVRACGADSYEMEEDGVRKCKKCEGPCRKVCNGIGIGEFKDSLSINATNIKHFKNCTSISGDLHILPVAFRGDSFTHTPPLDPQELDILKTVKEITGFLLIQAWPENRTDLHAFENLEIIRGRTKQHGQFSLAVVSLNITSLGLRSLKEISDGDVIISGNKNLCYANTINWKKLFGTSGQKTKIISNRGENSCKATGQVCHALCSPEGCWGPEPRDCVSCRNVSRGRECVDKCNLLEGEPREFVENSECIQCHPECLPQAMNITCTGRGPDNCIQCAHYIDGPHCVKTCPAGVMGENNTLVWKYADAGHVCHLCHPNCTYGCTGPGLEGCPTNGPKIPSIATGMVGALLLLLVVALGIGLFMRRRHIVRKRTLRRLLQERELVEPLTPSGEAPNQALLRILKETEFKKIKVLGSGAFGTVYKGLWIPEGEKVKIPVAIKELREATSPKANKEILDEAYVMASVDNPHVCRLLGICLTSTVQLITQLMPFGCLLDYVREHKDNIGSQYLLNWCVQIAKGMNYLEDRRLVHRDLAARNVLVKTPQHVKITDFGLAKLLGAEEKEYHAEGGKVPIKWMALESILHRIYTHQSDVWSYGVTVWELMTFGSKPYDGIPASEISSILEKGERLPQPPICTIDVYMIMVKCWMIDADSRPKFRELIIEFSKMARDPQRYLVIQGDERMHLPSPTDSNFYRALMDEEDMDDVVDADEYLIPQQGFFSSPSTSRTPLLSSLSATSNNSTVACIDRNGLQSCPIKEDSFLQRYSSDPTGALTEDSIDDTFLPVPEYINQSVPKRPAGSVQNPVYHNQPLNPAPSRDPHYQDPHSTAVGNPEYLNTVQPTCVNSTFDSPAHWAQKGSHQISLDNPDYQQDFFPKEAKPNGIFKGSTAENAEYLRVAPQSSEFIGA
Follistatin-related protein 3 (Homo sapiens), sequence (O95633 whole entry, looked up): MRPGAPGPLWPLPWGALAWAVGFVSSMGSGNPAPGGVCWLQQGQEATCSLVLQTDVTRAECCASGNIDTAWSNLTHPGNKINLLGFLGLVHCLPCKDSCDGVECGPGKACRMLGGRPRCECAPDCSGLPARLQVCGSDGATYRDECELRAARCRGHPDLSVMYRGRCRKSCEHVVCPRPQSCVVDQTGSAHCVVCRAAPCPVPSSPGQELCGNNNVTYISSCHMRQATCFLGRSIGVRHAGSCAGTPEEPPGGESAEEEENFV
Dickkopf-related protein 1 (Homo sapiens), sequence (O94907 whole entry, looked up): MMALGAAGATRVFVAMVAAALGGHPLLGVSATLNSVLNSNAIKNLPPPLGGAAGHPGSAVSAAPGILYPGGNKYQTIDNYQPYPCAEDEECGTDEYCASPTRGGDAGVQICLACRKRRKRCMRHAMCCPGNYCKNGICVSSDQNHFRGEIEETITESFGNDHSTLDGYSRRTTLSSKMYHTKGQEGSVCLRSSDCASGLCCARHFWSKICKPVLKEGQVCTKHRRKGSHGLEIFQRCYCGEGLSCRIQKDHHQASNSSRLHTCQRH

For the molecule `CC(C)=CCCC(C)=CCON=C1C[C@@H](O)[C@@H](O)[C@@H]2[C@@H]3C(=O)N(C(C)(C)C)C(=O)[C@@H]3CC[C@H]12`, the composite z-score in assay [1] is 0.64; in [5] it was 0.312; in [7], -0.138; in assay [8], 0.919; in assay [9] it was 0.539; in assay [10], -0.0466. The composite z-score is 0.0059 in assay [11]; 0.0507 in assay [12]; -0.396 in assay [13]; 0.396 in assay [15]; 0.563 in [16]; 0.512 in assay [17]. The composite z-score was 0.392 in assay [18], 0.432 in assay [19] and -0.159 in assay [20]. In addition, the z-score in assay [2] is 0.0423 (inactive); in assay [3], 0.473 (inactive); in assay [4], -0.656 (inactive); in assay [6] it was 0.281 (inactive); in assay [14], 0.129 (inactive).

As to `O=C1C=C[C@@H](O)[C@@H]2[C@@H]3C(=O)N(c4ccc(F)cc4F)C(=O)[C@@H]3CC[C@@H]12`, the composite z-score is 0.0661 in assay [1]; 0.587 in assay [5]; -0.247 in assay [7]; 1.08 in assay [8]; 0.134 in assay [9]; -0.162 in assay [10]. Moreover, the composite z-score was 0.519 in assay [11]; -0.241 in assay [12]; -0.43 in assay [13]; 0.925 in [15]; 0.39 in assay [16]; 0.462 in assay [17]. Also, the composite z-score was 0.39 in assay [18], 0.664 in [19] and -1.12 in assay [20]. For the same molecule, the z-score was -2.33 (inactive) in assay [2]; -2.21 (inactive) in assay [3]; -0.724 (inactive) in [4]; -0.421 (inactive) in [6]; -1.21 (inactive) in [14].

Consider `CC(C)C[C@H](NC(=O)CCC1CC(OC(=O)NCc2cccc3ccccc23)CC2(CCCC(COC(=O)NCc3ccccc3)O2)O1)C(=O)NCC(c1ccccc1)c1ccccc1` (stereo not given in full), for which the composite z-score was 1.56 in assay [1]; 1.97 in [5]; -0.166 in [7]; 1.64 in assay [8]; 1.09 in [9]; -0.0333 in [10]. For the same molecule, the composite z-score is 0.683 in [11]; -0.0553 in [12]; -0.304 in [13]; 1.26 in assay [15]; 0.91 in [16]; 0.667 in assay [17]. In addition, the values for the composite z-score in assay [18], in assay [19] and in [20] were 1.12, 0.861 and -0.156, respectively. Besides, the z-score in [2] is -0.852 (inactive); in assay [3], 0.333 (inactive); in [4], -0.576 (inactive); in assay [6], 0.94 (inactive); in [14] it was 0.536 (inactive).

`C#CCCCON=C1C[C@@H](O)[C@@H](O)[C@@H]2[C@@H]3C(=O)N(c4cccc(Oc5ccccc5)c4)C(=O)[C@@H]3CC[C@H]12`: the composite z-score was -0.684 in assay [1]; -0.204 in [5]; -0.172 in [7]; -0.738 in assay [8]; -0.581 in assay [9]; -0.213 in [10]. Besides, the composite z-score was 1.06 in [11]; -0.406 in assay [12]; 0.155 in assay [13]; -0.948 in assay [15]; -1.56 in [16]; -0.356 in [17]. In addition, the composite z-score in assay [18] is -0.845; in assay [19], -0.557; in assay [20], -0.69. Further, the z-score in assay [2] is 0.74 (inactive); in assay [3], 0.202 (inactive); in assay [4] it was -0.284 (inactive); in assay [6], 0.676 (inactive); in assay [14] it was -0.558 (inactive).

With `COC(=O)CC=C[C@@H](C)[C@@H](C=NOCC[C@@H]1C=C[C@H](OC(C)=O)[C@@H](COC(C)=O)O1)OC`, the composite z-score in assay [1] is 1.08; in assay [5] it was 0.431; in assay [7], -0.0321; in [8] it was 0.405; in assay [9] it was 0.308; in assay [10], 0.0754. The composite z-score was 0.381 in assay [11]; -0.0928 in assay [12]; -0.546 in [13]; 0.933 in assay [15]; 0.328 in assay [16]; 0.498 in assay [17]. Moreover, the composite z-score was 0.651 in assay [18], 0.556 in assay [19] and -0.3 in assay [20]. For the same molecule, the z-score is 0.355 (inactive) in assay [2]; -0.295 (inactive) in assay [3]; 0.474 (inactive) in assay [4]; -0.152 (inactive) in [6]; 1.21 (inactive) in assay [14].
